Assay outcomes deposited in PubChem BioAssay by several laboratories.
ADAM10 inh – ADAM10 inhibition, QFRET primary screen; O14672; recombinant ADAM10, EDANS/DABCYL FRET peptide cleavage, 3 h; inhibition, % at 7 µM; 0.62% of 370,000 active;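 active means inhibition above a per-campaign cutoff equal to the mean of compounds falling between control-based bounds plus 3 SD, cut at about 20% in these data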;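 further: 0% = DMSO wells while the 100% control is not disclosed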
Target sequence (O14672 214-748 limits assumed): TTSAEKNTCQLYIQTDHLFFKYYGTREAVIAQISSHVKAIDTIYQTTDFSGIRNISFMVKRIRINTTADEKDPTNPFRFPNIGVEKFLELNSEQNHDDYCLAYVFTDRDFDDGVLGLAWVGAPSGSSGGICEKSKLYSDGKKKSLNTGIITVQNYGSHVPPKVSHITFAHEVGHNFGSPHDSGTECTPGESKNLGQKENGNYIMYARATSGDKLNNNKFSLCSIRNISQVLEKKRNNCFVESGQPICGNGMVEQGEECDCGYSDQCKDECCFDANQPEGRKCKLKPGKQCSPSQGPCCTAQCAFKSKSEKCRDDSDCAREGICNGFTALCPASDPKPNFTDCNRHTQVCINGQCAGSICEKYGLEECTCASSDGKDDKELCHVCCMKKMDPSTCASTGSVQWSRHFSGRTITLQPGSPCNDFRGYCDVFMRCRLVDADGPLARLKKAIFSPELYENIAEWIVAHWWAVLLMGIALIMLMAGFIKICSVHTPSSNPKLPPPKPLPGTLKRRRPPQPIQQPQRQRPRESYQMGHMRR
ADAM17 inh – inhibitors of human ADAM17; inhibition, % at 6.95 µM; 0.83% of 370,000 active; recombinant ADAM17, EDANS/DABCYL FRET peptide cleavage; AID 720648;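 active means inhibition above the mean of compounds lying between control limits plus 3 SD, set per campaign, cut at about 8.5% in these data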;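 further: 0% = DMSO-only wells as the low control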
rRNA inh HTS – selective bacterial rRNA inhibition in E. coli; AID 720706; E. coli WT GFP vs humanized-ribosome RFP mutants, fluorescence, 24 h; active compounds read low; DMSO median 0, no signal -100; GFP signal change (wild-type ribosome), % (test concentration not listed); 1.6% of 350,000 active;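 active means significant combined selectivity score with lowered wild-type GFP, culture density cut under 30%, mutant RFP and density less affected; inactive means any of these conditions unmet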
FGF22 binding-1 – FGF22 (human) thermal shift binding; activity (Tm shift, normalised), % at 9.99 µM; recombinant FGF22 thermal shift, SYPRO orange fluorescence; percent of sucrose octasulfate shift, DMSO zero; Q9HCT0; AID 651658; 1.5% of 340,000 active;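 active means mean Tm shift, scaled 0 neutral to 100 positive control, at about 1.3% or above, every replicate too, limit read from the data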
Target sequence (Q9HCT0 whole entry, looked up): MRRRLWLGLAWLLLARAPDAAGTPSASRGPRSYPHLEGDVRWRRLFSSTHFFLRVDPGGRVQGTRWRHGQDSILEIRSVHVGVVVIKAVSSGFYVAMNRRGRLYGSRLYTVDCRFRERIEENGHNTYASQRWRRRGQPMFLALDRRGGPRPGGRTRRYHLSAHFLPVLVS
KLK7 zymogen act – proKLK7 (human) activation, primary screen | P49862 | purified proKLK7, EDANS-DABCYL substrate fluorescence; 100% is mature enzyme control, 0% vehicle | activation, % at 7 µM | 0.9% of 370,000 active | AID 652039;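 active means activation above the mean of all tested compounds plus 3 SD, computed per campaign excluding outliers beyond control limits, cut at about 13% in these data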
FGF22 binding-2 – binders of human FGF22 by thermal shift. shares compounds with FGF22 binding-1. recombinant FGF22 thermal shift, SYPRO orange fluorescence. thermal shift activity, °C (ΔTm) at 38 µM. 2% of 1,000 active. AID 720646;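 active means fitted rise in melting shift crosses a set limit at or below the top valid dose tested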
TSA no protein – compound-only SYPRO artifact for FGF22 binders. AC50, µM (series often up to 38 µM). 2% of 1,000 active. shares compounds with FGF22 binding-1. compound-only SYPRO orange thermal shift counter-screen, no protein;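 active means rising signal whose fitted curve reaches the 0.54 level within the top valid dose, showing a melting point, actives reach about 13 µM in these data; inactive means the rest, including activity in the opposite direction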; further: value is where the raw curve crosses a fixed level and not half-maximal
* marks the source's active call; other numbers are inactive results; i = inactive; nt = no result shown; ! = a repeat was not active; [ ] = another dose, or the depositor's remark. Shown are actives, neighbours in structure and some others; about 3.8% of the full set was active somewhere.

SMILES | ADAM10 inh | ADAM17 inh | rRNA inh HTS | FGF22 binding-1 | KLK7 zymogen act | FGF22 binding-2 | TSA no protein
O=C(C[C@H]1CC[C@H](NC(=O)Nc2cc(F)ccc2F)[C@@H](CO)O1)NCc1ccccn1 | nt | nt | -1 | 0 | nt | nt | nt
CCNS(=O)(=O)c1cc(OC)c(Cl)cc1OC | -17 | 2 | nt | nt | 0 | nt | nt
Cn1cnc(S(=O)(=O)N2C[C@H](O)COC[C@@H]3O[C@@H](CC(=O)NCc4ccc(F)cc4)CC[C@H]32)c1 | nt | nt | 4 | 3.0* | nt | 0.11[42 µM] | i
COc1cc(/C=N/NC(=O)c2[nH]nc3c2CCc2ccccc2-3)ccc1O | -10 | -2 | -20* | 1.7* | 0 | 0.68 | i
C[C@H]1CN([C@@H](C)CO)C(=O)c2ccccc2-c2ccccc2CO[C@@H]1CN(C)S(=O)(=O)c1ccsc1 | nt | nt | 13 | nt | nt | nt | nt
CC(=O)N1CC[C@@H]2[C@H](CO)Nc3ccc(-c4ccccc4)cc3[C@@H]21 | nt | nt | 0 | 0 | nt | nt | nt
CO[C@@H]1CN(C)C(=O)c2ccc(NC(=O)C3CC3)cc2OC[C@H](C)N(C(=O)CN2CCOCC2)C[C@@H]1C | nt | nt | 2 | 1.4* | nt | 0.023 | i
COc1ccc(S(=O)(=O)N(NC2=NS(=O)(=O)c3ccccc32)C(=O)C(C)C)cc1 | 4 | 3 | 2 | 2.6* | 0 | -0.066 | i
O=C(N/N=C\c1c[nH]c2ccccc12)c1ccc(O)cc1 | -7 | -8 | 7 | 6.7* | -2 | nt | i
C[C@H](CO)N1C[C@H](C)[C@H](CN(C)C(=O)C2CCC2)Oc2ncc(-c3ccccc3F)cc2C1=O | nt | nt | 2 | 0 | nt | nt | nt
C[C@@H]1CN([C@@H](C)CO)C(=O)c2cc(NC(=O)CCC(F)(F)F)ccc2O[C@@H](C)CCCCO[C@@H]1CN(C)C | nt | nt | 2 | nt | nt | nt | nt
O=C(Nc1nc(-c2ccccc2)cs1)c1cccnc1 | 1 | 2 | nt | nt | 0 | nt | nt
CC(C)CCNC(=O)c1onc(CSc2ccncc2)c1C(=O)NCCC(C)C | 1 | -1 | 4 | 18* | 0 | 0.095 | 8.3µM*
COc1cccc(OC)c1C(=O)Nc1ccc(N2CCN(C(=O)c3cccs3)CC2)cc1 | -1 | 1 | -3 | -1 | 0 | nt | nt
COc1ccccc1NS(=O)(=O)c1cccc(N2CC(O)=C(c3ccccc3)C2=N)c1 | 2 | 1 | -2 | 0 | 0 | nt | nt
C[C@@H]1CN([C@@H](C)CO)C(=O)c2cc(NS(=O)(=O)c3ccc(F)cc3)ccc2O[C@@H](C)CCCCO[C@H]1CN(C)C(=O)c1ccncc1 | nt | nt | -3 | 0 | nt | nt | nt
CC(=O)c1c(C)nc(-c2ccc(OCC(=O)Nc3ccc(F)cc3)cc2)n1O | 3 | 1 | -35 | 2.3* | 0 | -0.14 | i
CCCNC(=O)CN1C(=O)NC(Cc2c[nH]c3ccccc23)C1=O (stereo unspecified) | -4 | -5 | -1 | 0 | 0 | nt | nt
Cc1cc(C)cc(C(=O)NCC(=O)N2CCN(c3cccc(Cl)c3)CC2)c1 | 1 | 1 | -6 | 37* | 0 | 0.15 | i
CNC(=O)C[C@@H]1CC[C@H]2[C@@H](COc3ccc(NC(=O)Cc4cccs4)cc3C(=O)N2C)O1 | nt | nt | 2 | 0 | nt | nt | nt
CCCC#Cc1ccc2c(c1)[C@H]1[C@H](CCN1S(=O)(=O)c1ccc(F)cc1)[C@@H](CO)N2 | nt | nt | -4 | nt | nt | nt | nt
CC(C)NC(=O)N1[C@H](CO)[C@H](c2ccccc2-c2ccc(F)cc2)[C@@H]1C#N | nt | nt | -4 | 1.8* | nt | 0.22 | i
O=C(c1ccc2c(c1)OCO2)N1CC(=O)N2[C@H](C1)[C@H](c1ccc(C#CCC3CCCC3)cc1)[C@@H]2CO | nt | nt | -2 | 2.3* | nt | 0.049 | i
COc1ccc2c3c(n(C)c2c1)[C@H](CO)NCC31CCN(C(C)=O)CC1 | nt | nt | 1 | 0 | nt | nt | nt
O=C(CCc1ccc(S(=O)(=O)N2CCOCC2)cc1)Nc1ccccc1F | -6 | 0 | 14 | 1.5* | 0 | 0.14 | i
SMILES | ADAM10 inh | ADAM17 inh | rRNA inh HTS | FGF22 binding-1 | KLK7 zymogen act | FGF22 binding-2 | TSA no protein
C[C@H](CO)N1C[C@H](C)[C@H](CN(C)CC2CCCCC2)Oc2c(NC(=O)Nc3ccc4c(c3)OCO4)cccc2C1=O | nt | nt | 0 | 1.4* | nt | 0.11 | i
COc1ccc2c3c(n(C)c2c1)[C@H](CO)N(C)CC31CCN(C(=O)C2CCC2)CC1 | nt | nt | 1 | nt | nt | nt | nt
OC(CN1CCNCC1)Cn1c2ccccc2c2ccccc21 (stereo unspecified) | -16 | -2 | 6 | -1 | 0 | nt | nt
O=C(C[C@@H]1CC[C@H]2[C@@H](COC[C@@H](O)CN2Cc2cc(F)ccc2F)O1)NCc1ccc(F)cc1 | nt | nt | -4 | 2.4* | nt | -0.061[42 µM] | i
CO[C@H]1CN(C)C(=O)c2cc(NC(=O)NC(C)C)ccc2OC[C@H](C)N(C(=O)CC2CC2)C[C@H]1C | nt | nt | 2 | 0 | nt | nt | nt
O=C(N[C@H]1CC[C@@H](CCNS(=O)(=O)c2ccc(Cl)cc2)O[C@@H]1CO)c1cccc(F)c1 | nt | nt | -2 | -1 | nt | nt | nt
CCCC#Cc1ccc2c(c1)[C@H]1[C@H](CCN1C(=O)C1CC1)[C@H](CO)N2 | nt | nt | 2 | nt | nt | nt | nt
O=C(C[C@H]1CC[C@@H]2[C@H](COC[C@@H](O)CN2Cc2cc(F)cc(F)c2)O1)NC1CCCC1 | nt | nt | -1 | 0 | nt | nt | nt
CCCCNC(=O)c1ccc(CS(=O)(=O)c2cccc(C(F)(F)F)c2)o1 | -2 | -2 | nt | nt | 0 | nt | nt
O=C(Cc1c[nH]c2ccccc12)N1CCN(S(=O)(=O)c2cccc(Cl)c2Cl)CC1 | 3 | -2 | -11 | 2.9* | 1 | -0.22 | i
C[C@H](CO)N1C[C@H](C)[C@@H](CN(C)C(=O)c2ccncc2)Oc2ncc(C3=CCCCC3)cc2C1=O | nt | nt | 1 | 0 | nt | nt | nt
CCCNC(=O)N1CC(=O)N2[C@H](CO)[C@@H](c3ccc(-c4cccc(C)c4)cc3)[C@@H]2C1 | nt | nt | 3 | 2.2* | nt | 0.22[42 µM] | i
O=C(CN1C(=O)NC(Cc2c[nH]c3ccccc23)C1=O)Nc1ccc(Br)cc1F (stereo unspecified) | 9 | 2 | 1 | 2.3* | 0 | -0.21 | i
Cc1ccccc1-c1ccc2c(c1)O[C@H](CN(C)CC1CC1)[C@H](C)CN([C@H](C)CO)S2(=O)=O | nt | nt | 2 | 1.5* | nt | 0.14 | i
CNC[C@H]1Oc2ccc(NC(C)=O)cc2CC(=O)N(C)C[C@@H]1C | nt | nt | 1 | nt | nt | nt | nt
Cc1noc(C)c1S(=O)(=O)N(C)C[C@H]1OCCCC[C@@H](C)Oc2ccc(NS(=O)(=O)c3cccs3)cc2C(=O)N([C@@H](C)CO)C[C@@H]1C | nt | nt | 2 | 0 | nt | nt | nt
COc1ccc(C2=NN(c3ccccc3)C(c3cn(CCC(=O)O)nc3-c3ccccc3)C2)cc1 (stereo unspecified) | i | -331 | 6 | 2.3* | -89 | 0.065 | i
COc1cc(NC(=O)c2csc(N)n2)cc(C(=O)Nc2cccc(C(F)(F)F)c2)c1 | -2 | 6 | -48 | 1.6*! | 0 | -0.085 | 11µM*
